HIF-2a block: HIF-2a inhibition; 786-0 RCC cells HIF-2a reporter, luciferase luminescence, overnight; inhibition, % at 18.8 µM; 360,000 compounds, 0.72% hits; AID 624352;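 active = inhibition of the luminescence signal of 40% or more relative to plate controls, in a single-dose primary screen at 18.75 µM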
C8 TRAIL sens: sensitizes caspase-8 expressing cells to TRAIL. NB7+C8 cells + TRAIL, ATPlite viability luminescence. inhibition (viability loss, TRAIL sensitization), % at 10 µM. 360,000 compounds, 1% hits. AID 624354;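 active = compounds causing at least 50% loss of cell viability in the single-dose screen, relative to plate controls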
TROY signal inh: TROY signaling inhibition; Q293 LMP1-TROYcd NF-kB luciferase reporter, 4 h; inhibition, % at 10 µM; 360,000 compounds, 0.98% hits; AID 1347056;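 active = compounds whose plate-normalised and pattern-corrected inhibition of the luciferase reporter signal at the single screening dose is 50% or more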
HSP90 inh: inhibitors of HSP90 luciferase refolding in rabbit reticulocyte lysate | luciferase refolding luminescence, 3 h | inhibition, % at 5.6 µM | 290,000 compounds, 0.91% hits | AID 1789;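 active = inhibition above the screen-wide mean plus 3 SD, computed separately per campaign, cut at about 16% in these data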;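 also: 0% = DMSO wells and 100% = 60 µM geldanamycin wells; inhibitors lower the luminescence because luciferase stays unfolded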
aSyn 5UTR inh: 5' untranslated region of α-synuclein, MLPCN primary screen. alpha-synuclein 5'UTR reporter, inhibitor activity. inhibition, % (tested at 7.5 µM). 300,000 compounds, 0.82% hits; in the data active = inhibition above about 60%;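 also: H4 neuroglioblastoma cells stably carrying SNCA 5'UTR luciferase fusion; 0% = DMSO wells and 100% = positive control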
TWEAK Fn14 block: blocks TWEAK-Fn14 interaction in a reporter cell assay. TWEAK-stimulated Fn14 reporter cells, luciferase luminescence, 8 h. inhibition, % at 10 µM. 360,000 compounds, 2% hits. AID 1159606; in the data active = inhibition above about 50%
* hit, by the source's call; nt = no result shown. This is a sample that favours compounds with a hit; in the whole collection about 3.9% have one here.

SMILES	HIF-2a block	C8 TRAIL sens	TROY signal inh	HSP90 inh	aSyn 5UTR inh	TWEAK Fn14 block
O=C1c2ccccc2C(Nc2ccc3c(c2)OCCO3)N1c1ccccn1 (stereo not drawn)	3	-4	46	5	-19	63*
Cc1ccc2cc(NC(=O)C3(C)CCN3C(C)C)ccc2n1 (stereo not drawn)	-2	-10	-6	nt	nt	-16
CCCOc1ccc(NC(=O)c2c(-c3ccccc3)noc2C)cc1	-11	3	1	-1	16	-8
CCCCC(c1nc2ccccc2[nH]1)n1c(=O)c(-c2ccccc2)nc2cc(C)c(C)cc21 (stereo not drawn)	0	0	10	nt	nt	-31
N#Cc1ccsc1NC(=O)CSc1ncnc2ccccc12	-23	11	56*	3	31	1
CC(=O)NC(c1ccc(F)c(F)c1)c1nc(-c2ccc(C)c(C)c2)cs1 (stereo not drawn)	-25	14	7	nt	nt	-60
C=CCOc1c(CNc2cccc(C(=O)O)c2)cccc1OCC	-6	-24	-67	-4	-9	-31
CC(=O)c1c(C)oc2ccc(N(C(C)=O)S(=O)(=O)c3ccc(Br)cc3)cc12	7	9	25	4	6	31
O=C(NCc1ccncc1)Nc1ccc2c(c1)OCO2	-31	-4	-9	5	-64	-10
COC(=O)CSc1nc2cc(OC)ccc2cc1C#N	-339	71*	-68	2	-133	-1
CC(=O)NC(NC(=S)Nc1ccc(N=Nc2ccccc2)cc1)C(Cl)(Cl)Cl (stereo not drawn)	-72	1	-19	0	-13	63*
Cc1ccc2nc(-c3ccc(NC(=O)COC(=O)c4ccco4)cc3)sc2c1	-61	71*	7	-3	-6	52*
C/C(=N\NC(=O)c1c(C)nc2ccccn12)c1cccc([N+](=O)[O-])c1	2	-5	20	5	-12	14
CC(C)(C)NS(=O)(=O)c1cc(C(=O)O)ccc1Cl	13	1	13	-2	8	-3
O=C(Nc1cc(Oc2ccc(Cl)cc2)cc([N+](=O)[O-])c1)c1ccco1	-31	8	57*	-1	11	57*
Oc1c(C(Nc2cccc(C(F)(F)F)c2)c2cccnc2)ccc2cccnc12 (stereo not drawn)	14	8	0	1	-27	20
Cc1cc(Nc2cccc([N+](=O)[O-])c2)n2c(nc3ccccc32)c1C#N	11	-1	26	2	50	77*
COc1ccc(N(C(=O)Cc2cccs2)C(C(=O)NC2CCCC2)c2ccncc2)cc1OC (stereo not drawn)	18	3	-13	-3	-5	30
CC(C)(C)S(=O)N1Cc2cn(Cc3ccccc3)c(=O)cc2[C@@H]1CCO (stereo partly drawn)	2	-11	-3	nt	nt	-31
CC(C)c1ccc2c(c1)C(N1CCNCC1)Cc1ccc(F)cc1S2 (stereo not drawn)	nt	nt	nt	nt	75*	nt
COc1ccc(N2CC(C(=O)NCc3cccnc3)CC2=O)cc1 (stereo not drawn)	11	-13	nt	-2	-4	75*
CC(C)NC(=O)N[C@H]1C=C[C@H](CC(=O)NCc2ccc(Oc3ccccc3)cc2)O[C@@H]1CO	2	-5	nt	nt	nt	nt
Cc1ccccc1C(=O)O/N=C(\N)Cc1cccs1	-153	92*	-10	2	-131	-6
CC1CC(C)CN(c2ncnc3c2cnn3C)C1 (stereo not drawn)	17	-5	-11	0	16	-4
c1ccc(-c2cn3ccccc3n2)cc1	-143	43	-29	nt	nt	42
SMILES	HIF-2a block	C8 TRAIL sens	TROY signal inh	HSP90 inh	aSyn 5UTR inh	TWEAK Fn14 block
Cc1ccc(S(=O)(=O)NC(=O)NC2=NC(C)(C)N(c3ccc(Cl)c(Cl)c3)C(N)=N2)cc1	13	82*	-1	nt	nt	-3
Cc1cccc(Cc2cnc(N3C(=N)SC(C)C3=O)s2)c1 (stereo not drawn)	-11	11	67*	1	4	-27
CCOC(=O)C1(C)CCCN(C(=O)c2c(-c3ccccc3)noc2C)C1 (stereo not drawn)	6	3	-5	nt	nt	13
C=CCn1c(C)cc(C(=O)COC(=O)c2ccc(N)c([N+](=O)[O-])c2)c1C	-232	9	7	-3	-142	35
COc1cccc(/C=N/n2c(N)c(S(=O)(=O)c3cccs3)c3nc4ccccc4nc32)c1	6	7	0	5	27	12
O=C(Nc1nc2ccccc2[nH]1)c1cc(F)cc(F)c1	-263	41	-8	7	-148	-6
CCCCCCCn1c2c(c(=N)c3c1CCC3)CCCC2	16	40	48	3	83*	61*
COC(=O)c1ccc2nc(-c3ccc(C#N)cc3)c(Cc3cccc(Cl)c3)n2c1	10	33	-4	nt	nt	-6
Cc1ccccc1NC1=NC(=S)N(c2ccccc2)C12CCOC(C)(C)C2 (stereo not drawn)	0	-13	-21	-2	17	2
CCOC(=O)Cc1nnc2c(Nc3ccc(Cl)cc3)nc3nonc3n12	7	28	52*	-4	-19	36
O=C(Nc1ccc2c(c1)OCCO2)C(c1cc2ccccc2o1)N1CCN(C/C=C/c2ccccc2)CC1 (stereo not drawn)	-60	5	83*	nt	nt	86*
COc1ccc(S(=O)(=O)c2cnc3ccccc3n2)cc1	11	3	-1	4	2	42
N#Cc1cc2cc3c(cc2nc1SCC(=O)OC1CCCCC1)OCO3	15	17	11	4	-25	-14
COc1ccccc1-c1cc2nc(-c3ccccc3)cc(N3CCN(C(=O)c4ccoc4)CC3)n2n1	-12	74*	4	nt	nt	21
[O-]/C(=C(\C(=S)Nc1cccc2ccccc12)[n+]1ccccc1)c1ccc(OC(F)F)cc1	8	1	82*	4	nt	43
COc1ccc(C)cc1NC(=O)Cc1csc(NC(=O)Nc2ccccc2OC)n1	-19	-1	26	nt	nt	43
O=C(N/N=C/c1ccccn1)c1sc2ccccc2c1Cl	-79	3	35	5	-36	86*
CCCCn1c(N)c(N(CC(C)C)C(=O)c2ccco2)c(=O)[nH]c1=O	-3	-12	-13	nt	-10	5
COc1ccccc1NC(=O)CSc1ccc(-c2ccc(-n3ccnc3)cc2)nn1	-72	51*	7	nt	-43	0
O=C(N/N=C/c1cc(Cl)ccc1O)c1ccccc1Br	-26	53*	-19	-1	7	-24
CCC(=O)N1CCN(c2nc(CC)nc3sc4c(c23)CCCC4)CC1	14	2	-18	4	15	3
Cc1cc(=O)n2[nH]c(-c3ccc(F)cc3)nc2n1	-35	51*	-16	-3	-9	8
COc1ccc(C2(C(=O)Nc3ccc(C)cc3)CCOCC2)cc1	18	-16	-16	1	13	-7

Screening data from PubChem BioAssay.
